# Measurements: the supplement of paper PMC6555819
# Test system: VDR:RXRa (NR concentration 270 nM, RXRa partner concentration 90 nM)
# Assay: PBM binding z-score (relative to random genomic background probes); higher = stronger binding; sequences stand for … in GC…GCGATTGACAGCGTAGAATGAAGG
# Procedure: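 Protein-binding microarray (Agilent 4x180K custom design, double-stranded 60-nt probes: 5' GC cap, 34-nt variable region, 24-nt constant primer region; full probe sequence given). Purified or IVT nuclear receptor:RXRα heterodimers (3:1 NR:RXRα, mostly 270:90 nM) or homodimers were incubated for 1 h in PBS with 2% milk and no ligand, then detected with Alexa488 antibodies. Fluorescence from o1-orientation probes (~5 replicates averaged) was converted to z-scores against 500 random hg19 background probes. Variable regions are seed direct-repeat (DR0–DR5) sites, all their single-nucleotide variants and half-site ablations.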
row,Sequence,PBM binding z-score
1,ACTATTAGTTGACTTAGGGCAACTGATACGACGC,0.239
2,ATATGTAGGTTAAGGGACATTCAGGTTGGTTCGC,1.07
3,CCTAGTTGGTCAAGTTCACACACGCTATAGGTAC,3.96
4,GCGACTGGGGCATCAGCAGGTTACCATGACTTAA,-0.443
5,TAGTCTAGGTCATTCAGGGGCCAGTATAGAAAGC,3.15
6,ACTAGTTGGTCAGCTGAGGTGACACACAATTCGG,0.731
7,GCTTGTAGATCAAGTTTAAGAAAGACTAAGCTAA,-0.096
8,TCATATAGGTAAACAGGTGAAAGACCGTAAGTTA,1.05
9,CGTCCAAAGTCAAGGTCAGTGAAAGAGACTCGAA,2.11
10,AGAACGAAGGCAATGAGTTGATAGCACGGGTGGC,0.485
11,TCTTGGAGATCAGCAGGTTAAGAAAGCTGGCCAA,0.335
12,CCAGACAGGTGAAAGATAACTCAGTCTGGTACGC,0.17
13,TCTTGTAGATCAAGCATGTTAAGAAAGCCTGAGT,0.348
14,TGAATGAGGGTATAAGATCAGGGAACGTTGCAAA,0.217
15,TCTCGGAGGACCCGAAGGTCAGAGCTTTCCAGAG,0.636
16,TCTAGTTGGTCACAGAGGTCACACACGACGGGTA,6.44
17,TCAGACAGGTGAAGATAACTCAGGTACGCAGTCG,0.709
18,CTCGAAAGGACGTGCTCAGGTGAGTATACCAAAC,-0.251
19,TCATTTAGGTAAACAGGTGAAAGTCCGTAAGTTA,1.26
20,TGAATGAGGTTATAAGATCTGGGAACGTTGCAAA,0.768

row,Sequence,PBM binding z-score
1,CGAACTAGGTCATCCAGGACTGTGAATACATTGA,2.81
2,ACAGACAGGTGCGTGAAGGTAACTCAGCTGGACG,-0.488
3,TCTCGCAGGCCAGAGGGTCACTCAAGAGGTACGG,1.79
4,ACAGACAGTTGATGAAGGTAACTCAGGCTATCAT,0.101
5,CCTACTGGGCCAAGGGCATTGATCAGTCAAAGCA,-0.469
6,CCGACTGGGGCATATGGTTACCATAAGCCAGCCC,-0.695
7,AGTCAAAGTTCAGGACGTGGTAACGTAAAGCACG,2.12
8,TCTGCTAGGTCAGTTGGTCATCTAACGAGCTGCC,0.463
9,CCTTACGGGTCACTAGGTTATAGCACGACGAGCG,3.38
10,TTACCAAGGTGAAAGGGCGTTGATGCACGCCTTG,0.61
11,CAAACTAGGTAACGAAAGGTCAAAGTCGAATGAC,4.87
12,GATACAGGGTCAAGGCTAGAGTACGCGTATTGAT,4.6
13,GCTCGGAGGACAAGGTCAGAGGTTTGTCCGTAGA,1.81
14,GTACCGAGGTGAATAGGTCGTTGATGAGTAGGCG,1.14
15,AGAATGAGGTTAAGAGCAGGGAAACAGAATACAT,0.967
16,ATCTCTAGGTAAAAGTTCACTGAATCCCGAGGAT,2.58
17,TCTATTTGGTCACGGAGGTCACACACGACGGGTA,5.87
18,GGTTGTAGATCAAGGTTAAGAAAGACTAAGCTAA,0.833
19,TCAGACAGGTGAAGGTCACTCAGGTACGCAGTCG,4.18
20,ACTTACGGGTCAACGAGGTTATGGCACGCGTATA,7.66
